Measurements reported in PubChem BioAssay AID1117291 (Broad Institute, 2014).
Measured potencies and affinities stand elsewhere. Records with an inconclusive call do not appear. Activity calls are given as the source filed them.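 The calls were made as follows: active = compound whose fitted half-maximal potency lies at or below double its highest tested dose in every test; inconclusive = tests disagree, or a flat partial loss, or a poor fit; inactive = every test inactive.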

Test: HepG2 cell cytotoxicity, dose response, cytotoxicity control, CellTiter-Glo luminescence, dry powder, set 20 (AID 1117291)
Settings: HepG2 viability, CellTiter-Glo ATP luminescence, 72 h; series mostly up to 26 µM; activity change, negative = cytotoxicity: at the top concentration

SMILES | activity change, negative = cytotoxicity | outcome
COc1ccc(C(=O)O)cc1S(=O)(=O)Nc1cc(C(F)(F)F)ccc1N(C)C | -10.8% (inactive) | 
CC(=O)N1CCN(C(=O)C2CCCN2C(=O)Nc2ccc(C)cc2)CC1 (configuration not stated) | -7.76% (inactive) | 
Cc1ccc(NC(=O)NC2(C(=O)N3CCN(c4ccccc4)CC3)CCCCC2)cc1 | 0.039% (inactive) | 
COc1cccc(NC(=O)NC2(C(=O)N3CCN(C(C)=O)CC3)CCCCC2)c1 | 0.762% (inactive) | 
CC(=O)N1CCN(C(=O)C2(NC(=O)Nc3ccc(C(F)(F)F)cc3)CCCC2)CC1 | -26.9% (inactive) | 
CC(=O)N1CCN(C(=O)C2(NC(=O)Nc3cccc(C(F)(F)F)c3)CCCCC2)CC1 | -9.88% (inactive) | 
NC(=NCCc1c[nH]c2ccccc12)NS(=O)(=O)c1cc(F)ccc1F | -6.37% (inactive) | 
CC(=O)N1CCN(C(=O)C2(NC(=O)Nc3ccccc3F)CCCCC2)CC1 |  | inactive
COc1ccc(C(=O)O)cc1S(=O)(=O)Nc1cc(C(F)(F)F)ccc1N1CCCCC1 |  | inactive
COc1ccc(C(=O)O)cc1S(=O)(=O)Nc1cc(C(F)(F)F)ccc1N1CCOCC1 | -30.4% (inactive) | 
Cc1ccc(NC(=O)NC2(C(=O)N3CCOCC3)CCCCC2)cc1 | -22.2% (inactive) | 
Cn1cnc(S(=O)(=O)Nc2cc(C(F)(F)F)ccc2N2CCCCC2)c1 | 16.2% (inactive) | 
COc1ccc(C(=O)Nc2cc(C(F)(F)F)ccc2N2CCCC2)cc1S(=O)(=O)O | -12% (inactive) | 
CC(=O)N1CCN(C(=O)C2(NC(=O)Nc3ccc(C(C)C)cc3)CCCCC2)CC1 | -21.6% (inactive) | 
CC(=O)N1CCN(C(=O)C2(NC(=O)Nc3ccc(F)cc3)CCCCC2)CC1 | 9.85% (inactive) | 
CC(=O)N1CCN(C(=O)C2(NC(=O)Nc3ccccc3C(F)(F)F)CCCCC2)CC1 | -12.9% (inactive) | 
O=S(=O)(Nc1cc(C(F)(F)F)ccc1N1CCCCC1)c1ccc(F)cc1 | -27.5% (inactive) | 
COc1ccc(C(=O)Nc2ccccc2N2CCCCC2)cc1S(=O)(=O)O | -17.1% (inactive) | 
O=S(=O)(O)c1ccc(N2N=C(c3ccccc3)CC2c2ccccc2)cc1 (configuration not stated) | -22.6% (inactive) | 
O=[N+]([O-])c1cccc(S(=O)(=O)Nc2cc(C(F)(F)F)ccc2N2CCCCC2)c1 | -7.31% (inactive) | 
O=C(Nc1cc(C(F)(F)F)ccc1N1CCCCC1)c1ccc(S(=O)(=O)O)cc1 | 2.79% (inactive) | 
O=S(=O)(Nc1cc(C(F)(F)F)ccc1N1CCCCC1)c1ccc(C(F)(F)F)cc1 | -34.1% (inactive) | 
